Source: PubChem BioAssay (NCI)
About 83,000 compounds went through this panel and 20% of them were active in at least one assay; those are over-represented in the sample as a whole.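 48-hour exposure, single concentration, 96-well plates; percent growth endpoint where 0 means no net growth. Active: below 10.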 Unmarked numbers belong to inactive results. The source made the active and inactive calls.

What was measured:
Assay in all cases: NCI-60 one-dose screen, 48 h (100 = growth as untreated, 0 = no growth, -100 = all killed)
Details in all cases: 10 µM
[1] = tested on: NCI-H23 lung
[2] = tested on: NCI-H226 lung
[3] = tested on: NCI-H322M lung
[4] = tested on: HOP-62 NSCLC
[5] = tested on: NCI-H460 lung
[6] = tested on: HOP-92 NSCLC
[7] = tested on: NCI-H522 lung
[8] = tested on: A549/ATCC NSCLC
[9] = tested on: 786-0 renal
[10] = tested on: COLO 205 colon

## Oc1ccc(/C=C2\CCCc3cc4ccc(O)cc4[o+]c32)c(O)c1
[1]
  growth: 30%
[2]
  growth: 77.6%
[3]
  growth: 63.3%
[4]
  growth: 44.7%
[5]
  growth: 19.8%
[6]
  growth: 40.9%
[7]
  growth: 4.53% (active)
[8]
  growth: 83%
[9]
  growth: 24.4%
[10]
  growth: 50.6%

## COc1ccc(N(C)c2cc(C#N)nc3ccccc23)cc1N
[1]
  growth: 9.56% (active)
[2]
  growth: 25.4%
[3]
  growth: 47.9%
[4]
  growth: 36.2%
[5]
  growth: 0.907% (active)
[6]
  growth: 58.1%
[7]
  growth: -25.9% (active)
[8]
  growth: 17.8%
[9]
  growth: 22.6%
[10]
  growth: -76.8% (active)

## CCCCCc1ccc(S(=O)(=O)N(C(C)=O)c2cc(-c3csc(N(C)C(C)=O)n3)ccc2N2CCN(C)CC2)cc1
[1]
  growth: 43.6%
[2]
  growth: 72.2%
[3]
  growth: 55.8%
[4]
  growth: 51.6%
[5]
  growth: -41.6% (active)
[6]
  growth: -2.86% (active)
[7]
  growth: 55.5%
[8]
  growth: 40.1%
[9]
  growth: -16.2% (active)
[10]
  growth: -71.6% (active)

## CC(=O)Nc1ccc(-c2cn(-c3cccc(C(=O)Nc4cccc(OC(F)(F)F)c4)c3)nn2)cn1
[1]
  growth: 87%
[2]
  growth: 106%
[3]
  growth: 114%
[4]
  growth: 97.7%
[5]
  growth: 47.4%
[6]
  growth: 122%
[7]
  growth: 88.5%
[8]
  growth: 86.3%
[9]
  growth: 115%
[10]
  growth: 111%

## CN(C)CCNC(=O)OCCCCOc1cc(O)c2c(=O)cc(-c3ccccc3)oc2c1
[1]
  growth: -2.08% (active)
[2]
  growth: 12.1%
[3]
  growth: -31.2% (active)
[4]
  growth: 2.14% (active)
[5]
  growth: -33.9% (active)
[6]
  growth: -42.6% (active)
[7]
  growth: -77% (active)
[8]
  growth: 4.88% (active)
[9]
  growth: -34.5% (active)
[10]
  growth: -46.4% (active)

## Cc1ccc(C(=O)CSc2nnc(-c3c[nH]c4ccccc34)n2-c2ccccc2)cc1
[1]
  growth: 17.3%
[2]
  growth: -41.3% (active)
[3]
  growth: 74.9%
[4]
  growth: 7.8% (active)
[5]
  growth: 29.3%
[6]
  growth: -7.56% (active)
[7]
  growth: 1.43% (active)
[8]
  growth: 53.3%
[9]
  growth: -35.4% (active)
[10]
  growth: 75%

## CN(C)c1ccc(/C=C/C(=O)c2ccc(NC(=O)CN3C(=O)NC(C)(c4ccccc4)C3=O)cc2)cc1 (stereo not given)
[1]
  growth: 66%
[2]
  growth: 53.2%
[3]
  growth: 88.8%
[4]
  growth: 88.9%
[5]
  growth: 73.7%
[6]
  growth: 65.3%
[7]
  growth: 78.3%
[8]
  growth: 56.5%
[9]
  growth: 29.8%
[10]
  growth: 110%

## COc1ccc(C(=O)NC(=S)N2CCN(c3ncnc4c3cnn4-c3ccccc3)CC2)cc1
[1]
  growth: 60%
[2]
  growth: 9.11% (active)
[3]
  growth: 66.8%
[4]
  growth: 31.9%
[5]
  growth: 55.8%
[6]
  growth: 32%
[7]
  growth: 41.2%
[8]
  growth: 58.8%
[9]
  growth: 82.8%
[10]
  growth: 79.7%

## CC1(c2ccccc2)NC(=O)N(CC(=O)Nc2ccc(C(=O)/C=C/C=C/c3ccccc3)cc2)C1=O (stereo not given)
[1]
  growth: 73.4%
[2]
  growth: 57.2%
[3]
  growth: 73.9%
[4]
  growth: 77.2%
[5]
  growth: 73.2%
[6]
  growth: 57.3%
[7]
  growth: 75.8%
[8]
  growth: 58.7%
[9]
  growth: 7.33% (active)
[10]
  growth: 98%

## CCOC(=O)CNC(=O)CN(Cc1ccccc1)C(=O)[C@@]1(C)CCC[C@]2(C)[C@H]3CC4C(C(C)C)=C[C@]3(CC[C@H]21)[C@@H]1C(=O)CCC(=O)[C@H]41
[1]
  growth: 48.9%
[2]
  growth: 49.3%
[3]
  growth: 86.5%
[4]
  growth: 92.3%
[5]
  growth: 65%
[6]
  growth: 80.5%
[7]
  growth: 36.7%
[8]
  growth: 65%
[9]
  growth: 78.1%
[10]
  growth: 79.4%

## O=C(CNc1nc(-c2ccccc2)cs1)Nc1ccc([N+](=O)[O-])cc1
[1]
  growth: -6.85% (active)
[2]
  growth: 29.4%
[3]
  growth: 6.59% (active)
[4]
  growth: 33.3%
[5]
  growth: 35%
[6]
  growth: 42.8%
[7]
  growth: -74.6% (active)
[8]
  growth: 42.8%
[9]
  growth: 16%
[10]
  growth: -83.3% (active)

## COc1ccc(-c2nc(-c3ccccc3)c(-c3ccccc3)n2-c2ccc(S(=O)(=O)Nc3ncccn3)cc2)cc1OC
[1]
  growth: 94.8%
[2]
  growth: 75.1%
[3]
  growth: 77.4%
[4]
  growth: 76.9%
[5]
  growth: 95.6%
[6]
  growth: 56.6%
[7]
  growth: 89%
[8]
  growth: 87.6%
[9]
  growth: 64.6%
[10]
  growth: 133%

## CC1=N/C(=C\c2ccc(N(C)C)cc2)C(=O)N1CCc1ccc(S(N)(=O)=O)cc1
[1]
  growth: 98.5%
[2]
  growth: 98.3%
[3]
  growth: 107%
[4]
  growth: 84.4%
[5]
  growth: 107%
[6]
  growth: 96.5%
[7]
  growth: 87.2%
[8]
  growth: 93.2%
[9]
  growth: 101%
[10]
  growth: 113%

## COC(=O)CC1CC1C1Cc2c(nc(N(C)S(C)(=O)=O)nc2C(C)C)-c2ccc(F)cc21 (stereo not given)
[1]
  growth: 69.1%
[2]
  growth: 78.8%
[3]
  growth: 96.8%
[4]
  growth: 109%
[5]
  growth: 94.6%
[6]
  growth: 84%
[7]
  growth: 55.6%
[8]
  growth: 92.3%
[9]
  growth: 86%
[10]
  growth: 90.8%

## Cc1ccc2nc(COc3ccc(C(=O)NNC(=S)NC(=O)c4ccccc4)cc3)[nH]c2c1
[1]
  growth: 53.3%
[2]
  growth: 60.7%
[3]
  growth: 80.7%
[4]
  growth: 45.4%
[5]
  growth: 20.5%
[6]
  growth: 80.6%
[7]
  growth: 60.5%
[8]
  growth: 53.9%
[9]
  growth: 74.4%
[10]
  growth: 84%

## CN1CCN(Cc2ccc(NC(=O)c3cncc(C#Cc4cnc5ccc(N[C@H]6CCOC6)nn45)c3)cc2C(F)(F)F)CC1
[1]
  growth: -80.4% (active)
[2]
  growth: -89.1% (active)
[3]
  growth: -95.3% (active)
[4]
  growth: -80% (active)
[5]
  growth: -76.1% (active)
[6]
  growth: -79.4% (active)
[7]
  growth: -69.1% (active)
[8]
  growth: -59.9% (active)
[9]
  growth: -75.6% (active)
[10]
  growth: -79.6% (active)

## CC[C@@]1(O)C(=O)OCc2c1cc1n(c2=O)Cc2c-1nc1cc(F)c(C)c3c1c2[C@@H](N)CC3
[1]
  growth: -57.4% (active)
[2]
  growth: -54.1% (active)
[3]
  growth: 0.642% (active)
[4]
  growth: -31.7% (active)
[5]
  growth: -4.63% (active)
[6]
  growth: 15.1%
[7]
  growth: -53.9% (active)
[8]
  growth: -57.9% (active)
[9]
  growth: 5.22% (active)
[10]
  growth: -81.6% (active)

## COc1ccc(-c2nc(S(=O)(=O)c3ccccc3)c(S(C)(=O)=O)o2)cc1
[1]
  growth: 3.05% (active)
[2]
  growth: 74.5%
[3]
  growth: 101%
[4]
  growth: 96.7%
[5]
  growth: 75.9%
[6]
  growth: -60.8% (active)
[7]
  growth: -97.2% (active)
[8]
  growth: 88.7%
[9]
  growth: -16.9% (active)
[10]
  growth: -85.6% (active)

## COc1cc2c3c(n(CCCn4ccnc4)c(=O)c2cc1OC)-c1nc2c(cc1C3=O)OCO2
[1]
  growth: 20%
[2]
  growth: 30.3%
[3]
  growth: 71.6%
[4]
  growth: 22.7%
[5]
  growth: 8.7% (active)
[6]
  growth: 117%
[7]
  growth: 40.4%
[8]
  growth: 47.7%
[9]
  growth: 12.1%
[10]
  growth: 34.2%

## Cc1ccc(/C=C(\C#N)n2nnc3c(F)cccc32)cc1
[1]
  growth: 14.7%
[2]
  growth: 16.8%
[3]
  growth: 10.1%
[4]
  growth: 17.8%
[5]
  growth: 3.45% (active)
[6]
  growth: -4.81% (active)
[7]
  growth: 1.65% (active)
[8]
  growth: -3% (active)
[9]
  growth: 38.5%
[10]
  growth: -70.6% (active)

## O=C(NO)c1ccc(CNC(=O)[C@H]2Cc3c([nH]c4ccccc34)[C@H](c3ccc(Cl)cc3)N2)cc1
[1]
  growth: -50.8% (active)
[2]
  growth: 28.2%
[3]
  growth: 28.5%
[4]
  growth: 2.45% (active)
[5]
  growth: 10.3%
[6]
  growth: -17.1% (active)
[7]
  growth: -35.2% (active)
[8]
  growth: 24.5%
[9]
  growth: 22.6%
[10]
  growth: -82.7% (active)

## Cc1cc(C)nc(NS(=O)(=O)c2ccc(N/C(N)=N/c3nccc(-c4cccs4)n3)cc2)n1
[1]
  growth: 90%
[2]
  growth: 77.8%
[3]
  growth: 95.6%
[4]
  growth: 83%
[5]
  growth: 99.2%
[6]
  growth: 107%
[7]
  growth: 90.5%
[8]
  growth: 99.7%
[9]
  growth: 111%
[10]
  growth: 105%

## CCOC(=O)C1=C(N)N(c2ccccc2)C2=C(C(=O)CC(C)(C)C2)C1c1ccc(Cl)cc1 (stereo not given)
[1]
  growth: 48.9%
[2]
  growth: 70.4%
[3]
  growth: 64.9%
[4]
  growth: 80.7%
[5]
  growth: 13%
[6]
  growth: 69.5%
[7]
  growth: 38.4%
[8]
  growth: 33.9%
[9]
  growth: 67.3%
[10]
  growth: -17.7% (active)

## O=C(c1ccc(Cl)cc1)C1[C@H](c2ccccc2Br)[C@@H](c2ccccc2)NC12C(=O)Nc1ccccc12 (stereo not given in full)
[1]
  growth: 6.15% (active)
[2]
  growth: 21.9%
[3]
  growth: 42.1%
[4]
  growth: 43.6%
[5]
  growth: 0.679% (active)
[6]
  growth: 14%
[7]
  growth: -3.71% (active)
[8]
  growth: 20.4%
[9]
  growth: 16.3%
[10]
  growth: -42.4% (active)

## CCOC(=O)C(Cc1ccccc1)N1C(=O)/C(=C/N2N=C(c3ccc(OC)cc3)CC2c2ccc3ccccc3c2)SC1=S (stereo not given)
[1]
  growth: -55.5% (active)
[2]
  growth: -41.8% (active)
[3]
  growth: 18.2%
[4]
  growth: -54.8% (active)
[5]
  growth: -3.96% (active)
[6]
  growth: -8.32% (active)
[7]
  growth: 1.04% (active)
[8]
  growth: 21.7%
[9]
  growth: 13.8%
[10]
  growth: -86% (active)

## COc1cc(NC(=O)c2cc(-c3ccc(F)cc3F)ccc2O)cc(OC)c1OC
[1]
  growth: 26.2%
[2]
  growth: 50.9%
[3]
  growth: 38.4%
[4]
  growth: 24%
[5]
  growth: 22.5%
[6]
  growth: -11.8% (active)
[7]
  growth: 7.09% (active)
[8]
  growth: 37.1%
[9]
  growth: 54%
[10]
  growth: 116%
